Data from PubChem BioAssay AID1159580 (chemical genetic matrix, 2015).
In all, about 5,500 compounds went through this assay and about 2,000 (36%) were called active. Not shown: some 18% with an inconclusive outcome. Cut-off read from the data, not from the text of the source: active = normalized growth mostly below about 0.91 (no sharp cut-off); inconclusive = no clear call, values can overlap the other calls; inactive = mostly above about 0.92. The list shows a part of the results.

Assay: chemical genetic growth profiling, strain panel (AID 1159580);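 note: tested at 20 µM; growth read once vehicle control cultures reached saturation at 30 °C; 1 = growth at the plate median or of vehicle wells; lower values mean less growth of the strain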
Settings: S. cerevisiae deletion strains, growth OD

Measured: normalized growth

COc1ccc(-c2cc(=O)c3c(O)cc(O[C@H]4O[C@H](CO[C@@H]5O[C@@H](C)[C@H](O)[C@@H](O)[C@H]5O)[C@@H](O)[C@H](O)[C@H]4O)cc3o2)cc1
inactive: locus YAL013W, strain DEP1, active compounds read low 1.01 | locus YAL021C, strain ccr4, active compounds read low 1 | locus YAL026C, strain drs2, active compounds read low 1.03 | locus YAL030W, strain snc1, active compounds read low 1 | locus YBL061C, strain skt5, active compounds read low 1 | locus YBR009C, strain hhf1, active compounds read low 1 | locus YBR021W, strain FUR4, active compounds read low 1 | locus YBR023C, strain chs3, active compounds read low 1.01 | locus YBR171W, strain sec66, active compounds read low 1.01 | locus YBR229C, strain ROT2, active compounds read low 1 | locus YBR231C, strain swc5, active compounds read low 1.01 | locus YBR279W, strain paf1, active compounds read low 1 | locus YCL011C, strain gbp2, active compounds read low 1 | locus YCL016C, strain dcc1, active compounds read low 0.989 | locus YCL029C, strain bik1, active compounds read low 1.02 | locus YCL061C, strain MRC1, active compounds read low 1.01 | locus YCL069W, strain vba3, active compounds read low 0.968 | locus YCR088W, strain abp1, active compounds read low 1.01 | locus YDL005C, strain med2, active compounds read low 1 | locus YDL035C, strain GPR1, active compounds read low 1 | locus YDL040C, strain nat1, active compounds read low 1.01 | locus YDL074C, strain BRE1, active compounds read low 1.03 | locus YDL101C, strain DUN1, active compounds read low 1.03 | locus YDL185W, strain tfp1, active compounds read low 1.02 | locus YDL192W, strain arf1, active compounds read low 1.02 | locus YDR001C, strain nth1, active compounds read low 0.998 | locus YDR069C, strain doa4, active compounds read low 1.01 | locus YDR101C, strain arx1, active compounds read low 1.01 | locus YDR137W, strain rgp1, active compounds read low 1.02 | locus YDR159W, strain sac3, active compounds read low 1.02 | locus YDR162C, strain NBP2, active compounds read low 1.01 | locus YDR195W, strain ref2 1 | locus YDR297W, strain sur2, active compounds read low 0.998 | locus YDR318W, strain mcm21, active compounds read low 1.01 | locus YDR334W, strain swr1, active compounds read low 1 | locus YDR335W, strain msn5, active compounds read low 0.992 | locus YDR388W, active compounds read low 1.02 | locus YDR392W, strain spt3, active compounds read low 1 | locus YDR502C, strain sam2, active compounds read low 1.02 | locus YEL003W, strain gim4, active compounds read low 1.01 | locus YEL037C, strain rad23, active compounds read low 1.01 | locus YEL061C, strain CIN8 (second series), active compounds read low 0.995 | locus YEL061C, strain CIN8, active compounds read low 1 | locus YER015W, strain faa2, active compounds read low 1 | locus YER016W, strain bim1, active compounds read low 1 | locus YER110C, active compounds read low 1.02 | locus YER111C, strain swi4, active compounds read low 1 | locus YER155C, strain BEM2 (second series), active compounds read low 1.02 | locus YER155C, strain BEM2, active compounds read low 1.01 | locus YER167W, strain BCK2, active compounds read low 1.02 | locus YFR010W, strain ubp6, active compounds read low 1.01 | locus YGL078C, strain dbp3, active compounds read low 1.01 | locus YGL086W, strain mad1, active compounds read low 1.03 | locus YGL167C, strain pmr1, active compounds read low 0.995 | locus YGL173C, strain kem1, active compounds read low 1.02 | locus YGL227W, strain vid30, active compounds read low 1.01 | locus YGL240W, strain doc1, active compounds read low 1.02 | locus YGL248W, strain PDE1, active compounds read low 1.01 | locus YGL253W, strain hxk2, active compounds read low 0.986 | locus YGR078C, strain PAC10, active compounds read low 1.03 | locus YGR135W, strain pre9, active compounds read low 1.01 | locus YGR229C, strain SMI1, active compounds read low 1.02 | locus YGR252W, strain gcn5, active compounds read low 1.04 | locus YHR013C, strain ard1, active compounds read low 1.01 | locus YHR027C, strain rpn1, active compounds read low 0.998 | locus YHR030C, strain SLT2, active compounds read low 0.992 | locus YHR079C, strain IRE1 (second series), active compounds read low 1.01 | locus YHR094C, strain hxt1, active compounds read low 1.01 | locus YHR129C, strain ARP1, active compounds read low 1.01 | locus YHR142W, strain chs7, active compounds read low 0.983 | locus YHR200W, strain rpn10, active compounds read low 1.02 | locus YIL066C, strain RNR3, active compounds read low 1.01 | locus YIL073C, strain SPO22, active compounds read low 1.08 | locus YIL125W, strain kgd1, active compounds read low 1.02 | locus YIR030C, strain dcg1, active compounds read low 1.02 | locus YJL092W, strain hpr5, active compounds read low 0.997 | locus YJL095W, strain BCK1 (second series), active compounds read low 1 | locus YJL095W, strain BCK1, active compounds read low 1.05 | locus YJL115W, strain asf1, active compounds read low 1 | locus YJL129C, strain trk1, active compounds read low 1.01 | locus YJL134W, strain LCB3, active compounds read low 0.994 | locus YJL154C, strain vps35, active compounds read low 0.999 | locus YJL164C, strain tpk1, active compounds read low 0.991 | locus YJL166W, strain qcr8, active compounds read low 1 | locus YJL168C, strain set2, active compounds read low 1.02 | locus YJL187C, strain SWE1 (second series), active compounds read low 1.03 | locus YJL187C, strain SWE1, active compounds read low 1.01 | locus YJR043C, strain POL32, active compounds read low 0.972 | locus YKL009W, strain mrt4, active compounds read low 1.04 | locus YKL068W, active compounds read low 1.01 | locus YKL085W, strain MDH1 (second series), active compounds read low 0.999 | locus YKL085W, strain MDH1, active compounds read low 0.999 | locus YKL160W, strain elf1, active compounds read low 0.999 | locus YKL190W, strain CNB1, active compounds read low 0.994 | locus YKR001C, strain vps1, active compounds read low 1.04 | locus YKR026C, strain gcn3, active compounds read low 1 | locus YKR091W, strain srl3, active compounds read low 1 | locus YLL001W, strain dnm1, active compounds read low 0.969 | locus YLL026W, active compounds read low 1 | locus YLL041C, strain sdh2, active compounds read low 1.01 | locus YLR027C, strain aat2, active compounds read low 0.981 | locus YLR039C, strain RIC1, active compounds read low 1.06 | locus YLR058C, strain SHM2, active compounds read low 1.01 | locus YLR102C, strain apc9, active compounds read low 1.02 | locus YLR221C, strain rsa3, active compounds read low 1.01 | locus YLR258W, strain gsy2, active compounds read low 0.991 | locus YLR262C, strain YPT6 (second series), active compounds read low 0.988 | locus YLR262C, strain YPT6, active compounds read low 1.1 | locus YLR268W, strain sec22, active compounds read low 1.05 | locus YLR320W, strain mms22, active compounds read low 1.03 | locus YLR330W, strain CHS5, active compounds read low 1 | locus YLR342W, strain FKS1 (second series), active compounds read low 1.01 | locus YLR342W, strain FKS1, active compounds read low 0.996 | locus YLR357W, strain rsc2, active compounds read low 0.996 | locus YLR370C, strain arc18, active compounds read low 1 | locus YLR371W, strain rom2, active compounds read low 1.02 | locus YLR384C, strain iki3, active compounds read low 0.99 | locus YLR418C, strain cdc73, active compounds read low 0.994 | locus YML016C, strain PPZ1, active compounds read low 1 | locus YML032C, strain rad52, active compounds read low 0.998 | locus YML120C, strain ndi1, active compounds read low 1 | locus YML124C, strain tub3, active compounds read low 1.02 | locus YMR058W, strain fet3, active compounds read low 1 | locus YMR078C, strain ctf18, active compounds read low 1.02 | locus YMR125W, strain sto1, active compounds read low 0.958 | locus YMR129W, active compounds read low 0.999 | locus YMR205C, strain PFK2, active compounds read low 1 | locus YMR223W, strain ubp8, active compounds read low 1.01 | locus YMR231W, strain pep5, active compounds read low 1 | locus YMR307W, strain GAS1, active compounds read low 1.03 | locus YNL067W, strain RPL9B, active compounds read low 1.04 | locus YNL071W, strain lat1, active compounds read low 1.01 | locus YNL128W, strain TEP1, active compounds read low 1.02 | locus YNL209W, strain ssb2, active compounds read low 0.991 | locus YNL233W, strain BNI4, active compounds read low 1.04 | locus YNL248C, strain rpa49, active compounds read low 1.02 | locus YNL250W, strain rad50, active compounds read low 1.02 | locus YNL271C, strain bni1, active compounds read low 1.02 | locus YNL298W, strain CLA4, active compounds read low 1.02 | locus YNL307C, strain MCK1, active compounds read low 1.02 | locus YNL322C, strain KRE1 (second series), active compounds read low 1 | locus YNL322C, strain KRE1, active compounds read low 1 | locus YNR049C, strain mso1, active compounds read low 0.991 | locus YNR052C, strain pop2, active compounds read low 1.02 | locus YOL006C, strain TOP1, active compounds read low 1.15 | locus YOL012C, strain htz1 1.14 | locus YOL147C, strain pex11, active compounds read low 1.01 | locus YOR001W, strain rrp6, active compounds read low 1.02 | locus YOR061W, strain CKA2, active compounds read low 1 | locus YOR069W, strain VPS5, active compounds read low 1.01 | locus YOR070C, strain gyp1, active compounds read low 1.02 | locus YOR080W, strain dia2, active compounds read low 0.998 | locus YOR083W, strain WHI5, active compounds read low 1.01 | locus YOR106W, strain vam3, active compounds read low 0.988 | locus YOR136W, strain idh2, active compounds read low 1.03 | locus YOR144C, strain elg1, active compounds read low 1.01 | locus YOR184W, strain ser1, active compounds read low 1.01 | locus YOR265W, strain rbl2, active compounds read low 0.998 | locus YOR270C, strain vph1, active compounds read low 1.02 | locus YOR290C, strain snf2, active compounds read low 0.985 | locus YOR316C, strain cot1, active compounds read low 1.01 | locus YPL051W, strain arl3, active compounds read low 1.01 | locus YPL078C, strain atp4, active compounds read low 1.02 | locus YPL106C, strain sse1, active compounds read low 1.01 | locus YPL240C, strain hsp82, active compounds read low 0.995 | locus YPL241C, strain CIN2, active compounds read low 0.993 | locus YPR119W, strain clb2, active compounds read low 1.02 | locus YPR141C, strain kar3, active compounds read low 1.01 | locus YPR163C, strain tif3, active compounds read low 1.02 | locus YPR167C, strain met16, active compounds read low 1.01 | strain wtn01, active compounds read low 1.04
